Screening data from PubChem BioAssay.
Only some compounds are listed: those with a hit (about 6.9% of all), similar ones and a draw of the others.
Vif-APOBEC3F blk: blocks the Vif interaction with APOBEC3F | AID 602313 | 390,000 compounds, 0.2% hits | HeLa A3F-eYFP + Vif (tagged APOBEC3F with the HIV-1 protein that degrades it), YFP fluorescence increase | Potency, µM (highest dose often 46.1 µM); further: nearly all actives have a fitted effect of over 65% in size
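HeLa cells stably expressing A3F-eYFP plus Vif, plated and incubated overnight at 37 deg C, then exposed to compounds overnight at 37 deg C. Blocked degradation read as raised yellow fluorescence (Ex 488/Em 500-530).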
Vif-A3G inh: inhibitors of Vif-APOBEC3G interaction. Q9HC16. 410,000 compounds, 0.076% hits. Potency, µM (series often up to 46.1 µM), most hits filed as inhibitors. HeLa A3G-eYFP + Vif (tagged APOBEC3G with the HIV-1 protein that degrades it), YFP fluorescence, overnight. AID 602310; further: nearly all actives have a fitted effect of over 60% in size
Target sequence (Q9HC16 whole entry, looked up): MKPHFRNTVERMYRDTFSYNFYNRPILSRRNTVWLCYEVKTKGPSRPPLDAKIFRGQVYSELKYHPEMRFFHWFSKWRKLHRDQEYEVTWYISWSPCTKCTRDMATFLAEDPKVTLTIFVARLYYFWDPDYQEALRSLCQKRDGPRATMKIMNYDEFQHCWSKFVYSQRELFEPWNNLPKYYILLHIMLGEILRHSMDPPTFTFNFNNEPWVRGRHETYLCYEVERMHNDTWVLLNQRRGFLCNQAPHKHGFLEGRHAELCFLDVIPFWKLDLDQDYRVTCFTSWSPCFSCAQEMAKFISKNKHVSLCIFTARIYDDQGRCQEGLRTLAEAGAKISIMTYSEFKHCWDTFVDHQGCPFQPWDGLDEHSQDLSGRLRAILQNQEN
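Read-out is eYFP fluorescence (Ex 488/Em 500-530) from Vif-expressing HeLa A3G-eYFP cells; more signal means A3G escaped Vif-mediated degradation. Cells plated overnight, compound pinned in, incubated overnight at 37 deg C.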
IL-1B inflam inh: blocks inflammasome-driven IL-1 beta release; THP-1 LPS/ATP IL-1B secretion, AlphaLISA, 16 h; hits give low values; activity change, % at 57.5 µM; 360,000 compounds, 4.7% hits; in the data active means activity change below about -50%; inconclusive means mostly about -30% to -49%
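THP-1 cells pretreated 1 hr with compounds (up to 57.5 uM final), then stimulated with LPS (250 ng/mL final) plus ATP (1.25 mM final); secreted IL-1B measured by AlphaLISA after 16 hr, decreased signal indicating inhibition.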
SW480 rereplic: inducers of DNA re-replication in SW480 colon cancer cells; SW480 DNA re-replication, Hoechst DNA content imaging, 48 h; Potency, µM (series often up to 46.1 µM), actives largely listed as activators; 340,000 compounds, 1.8% hits; AID 624297; further: nearly all actives have a fitted effect of over 55% in size
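Image-based read-out: total Hoechst fluorescence of nuclei (405 nm excitation, 500-530 nm emission), with hits raising the fraction of high-intensity nuclei. SW480 colon cells incubated 48 hr with compounds at 37 C.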
MCF10A rerep: induces DNA re-replication in MCF 10a normal breast cells | MCF 10A DNA re-replication, Hoechst nuclear intensity, 48 h | Potency, µM (highest dose often 46.1 µM), usual class: activators | 350,000 compounds, 2.9% hits | AID 624296; further: nearly all actives have a fitted effect of over 50% in size
Giardia kill: Giardia lamblia killing; Giardia lamblia trophozoite viability; activity change, % at 7.66 µM, hits read low; AID 540267; 340,000 compounds, 0.15% hits; in the data active means activity change below about -80%; inconclusive means between about -30% and that limit;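 further: parasites exposed to compound for two days anaerobically before the ATP read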
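Anaerobic 48 hrs incubation at 37 deg C of 100 trophozoites/well with test compounds; ATPLite 1-Step luminescence, 15-30 min RT, reports cellular ATP as viability.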
Numbers stand for hits; [ ] = another dose, or the depositor's remark. Unless noted, the call rests on the fitted dose curve; in most records, active means well fitted curve in the direction sought with a large enough effect; inconclusive means small, poorly fitted or top-dose-only effect, or another doubt; inactive means no such curve, though single readings can be large; an effect the other way counts as inactive or inconclusive.

Screening COC(=O)c1cc(=O)n(Cc2ccc(OC)c(OC)c2)c(=Nc2ccc(F)cc2)s1 returned Vif-APOBEC3F blk inactive, Vif-A3G inh inactive, IL-1B inflam inh inactive, SW480 rereplic inactive, MCF10A rerep inconclusive and Giardia kill inactive.
For CN1/C(=C\C=C2/SC(=S)NC2=O)C(C)(C)c2ccccc21 the results were Vif-APOBEC3F blk inconclusive, Vif-A3G inh 7.94µM, IL-1B inflam inh inactive, SW480 rereplic inactive, MCF10A rerep inconclusive and Giardia kill inactive.
For Cc1ccc(Nc2nc(N3CCOCC3)c3ccccc3n2)cc1 the results were Vif-APOBEC3F blk inactive, Vif-A3G inh inactive, IL-1B inflam inh -104, SW480 rereplic inactive[9.22 µM], MCF10A rerep inconclusive and Giardia kill inactive.
`Cc1ccc(S(=O)(=O)N2c3cc(C)ccc3OCC2C(C)(C)C)cc1` (configuration not stated) gave Vif-APOBEC3F blk inactive, Vif-A3G inh inconclusive, IL-1B inflam inh inactive, SW480 rereplic inconclusive, MCF10A rerep 16µM and Giardia kill inactive.
For CN(CCOc1ccccc1)CC(=O)Nc1cccc(Br)c1 the results were Vif-APOBEC3F blk inactive, Vif-A3G inh inactive, IL-1B inflam inh inactive, SW480 rereplic inactive, MCF10A rerep inconclusive and Giardia kill inactive.
For O=C(Nc1ccc(SC(F)F)cc1)c1ccc(F)cc1 the results were Vif-APOBEC3F blk inactive, Vif-A3G inh inactive, IL-1B inflam inh inactive, SW480 rereplic inconclusive, MCF10A rerep 0.82µM and Giardia kill inactive.
`Cc1ccc(CNC(=O)c2ccc(NC(=O)C3=CSCCO3)cc2)cc1` gave Vif-APOBEC3F blk inactive, Vif-A3G inh inactive, IL-1B inflam inh inactive, SW480 rereplic inactive, MCF10A rerep inactive and Giardia kill inactive.
For C=CCN(CC=C)Cc1c(O)ccc2c(=O)c(-c3ccccc3)coc12 the results were Vif-APOBEC3F blk inactive, Vif-A3G inh inactive, IL-1B inflam inh inactive, SW480 rereplic inconclusive, MCF10A rerep 21µM and Giardia kill inactive.
COCCNC(=O)C1CCN(Cc2cccc(OCc3ccccc3)c2)CC1 was read as Vif-APOBEC3F blk inconclusive, Vif-A3G inh inactive, IL-1B inflam inh inactive, SW480 rereplic inconclusive, MCF10A rerep inconclusive and Giardia kill inactive.
Screening COc1ccc(SCc2cc(=O)c3cc(Cl)ccc3[nH]2)cc1 returned Vif-APOBEC3F blk inactive and Vif-A3G inh inactive.
CC(=O)Nc1ccc(-c2cc(NC(C)=O)n(-c3ccccc3)n2)cc1 was read as Vif-APOBEC3F blk inactive, Vif-A3G inh inactive, IL-1B inflam inh inactive, SW480 rereplic inactive, MCF10A rerep inactive and Giardia kill inactive.
`COC1CCCN(Cc2cn(C)nc2-c2ccc(Oc3ccccc3)cc2)C1` (configuration not stated) gave Vif-APOBEC3F blk inactive, Vif-A3G inh inactive, IL-1B inflam inh inconclusive, SW480 rereplic inconclusive, MCF10A rerep inactive and Giardia kill inactive.
Screening Cc1ccc2nc(NC(=O)CSc3cc(C)[nH]c(=O)n3)sc2c1 returned Vif-APOBEC3F blk inactive and Vif-A3G inh inactive.
`CN=c1sc2c(n1C)C(=O)c1ccccc1C2=O` gave Vif-APOBEC3F blk inactive, Vif-A3G inh inactive, IL-1B inflam inh inconclusive, SW480 rereplic 13µM, MCF10A rerep 8.2µM and Giardia kill inconclusive.
C/C(=N\Nc1ccc(C(=O)O)cc1)c1ccc2c(c1)Nc1ccccc1S2 was read as Vif-APOBEC3F blk inactive, Vif-A3G inh inactive, IL-1B inflam inh inactive, SW480 rereplic 8.2µM, MCF10A rerep 16.4µM and Giardia kill inactive.
Cc1cc(C)c(C#N)c(SCc2nnc(-c3ccccc3[N+](=O)[O-])o2)n1 was read as Vif-APOBEC3F blk inactive, Vif-A3G inh inactive, IL-1B inflam inh inactive, SW480 rereplic inactive, MCF10A rerep inactive and Giardia kill inactive.
Cc1ccc2nc(SCC(=O)Nc3cccc(S(=O)(=O)N(C)C)c3)[nH]c2c1 was read as Vif-APOBEC3F blk inactive, Vif-A3G inh inactive, IL-1B inflam inh inactive, SW480 rereplic inactive, MCF10A rerep inconclusive and Giardia kill inactive.
O=C(c1ccc(S(=O)(=O)c2ccccc2Cl)c([N+](=O)[O-])c1)N1CCN(Cc2ccccc2)CC1 was read as Vif-APOBEC3F blk inactive, Vif-A3G inh inactive, IL-1B inflam inh -110.3, SW480 rereplic 20.6µM, MCF10A rerep inconclusive and Giardia kill inactive.
